PubChem BioAssay (NCATS)
Results filed as inconclusive are left out. Active and inactive are the calls of the source. Calls come from the whole dose curve; as a rule, active = well fitted inhibition curve with a large enough effect; inconclusive = small, poorly fitted or top-dose-only effect; inactive = flat fitted curve, though single readings scatter.

The compounds below were run against Calcium and integrin-binding protein 1 (Homo sapiens) (UniProt Q99828) (assay: Primary qHTS for Identification of Calcium Integrin Binding Protein 1 (CIB1) Competitor (AID 1508620;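 note: GST tagged CIB1 binding a fluorescein labelled alphaIIb integrin peptide tracer; top concentration of the series differs between compounds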)). Settings: CIB1-GST / FITC-alphaIIb peptide fluorescence polarization; series mostly up to 114 µM; activity change, negative = inhibition: at the top concentration.
Calcium and integrin-binding protein 1 (Homo sapiens), sequence (Q99828 whole entry, looked up): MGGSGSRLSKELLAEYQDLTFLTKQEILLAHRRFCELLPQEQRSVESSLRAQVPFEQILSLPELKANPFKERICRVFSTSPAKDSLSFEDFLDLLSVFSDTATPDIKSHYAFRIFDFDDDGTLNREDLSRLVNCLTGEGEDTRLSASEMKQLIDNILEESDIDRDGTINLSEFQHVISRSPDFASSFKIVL
Procedure, shortened: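 CIB1-GST (1 uM final) and compound incubated 15 min at room temperature before adding FITC-alphaIIb peptide tracer (100 nM final). Competition for binding read by fluorescence polarization (ex 480, em 540) after another 15 min at room temperature.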
% is set by controls: 0 for no effect and ±100 for the full control effect.

SMILES	activity change, negative = inhibition
CC1=CCC(C(C)(C)O[C@@H]2O[C@H](CO[C@@H]3O[C@@H](C)[C@H](O)[C@@H](O)[C@H]3O)[C@@H](O)[C@H](O)[C@H]2O)CC1 (stereo partly specified)	-2.96% [at 57.7 µM] (inactive)
Cc1c(C(=O)Nc2ccc(N3CC(C)OC(C)C3)nc2)cccc1-c1ccc(OC(F)(F)F)cc1 (stereo unspecified)	2.02% (inactive)
CC(O)/C=C/C1(O)C(C)C(O[C@@H]2O[C@H](CO)[C@@H](O)[C@H](O)[C@H]2O)C(O)CC1(C)C (stereo partly specified)	3.47% [at 57.7 µM] (inactive)
CC(C)(F)C[C@@H](N[C@@H](c1ccc(-c2ccc(S(C)(=O)=O)cc2)cc1)C(F)(F)F)C(=O)NC1(C#N)CC1	-0.804% (inactive)
CC(=O)SCC(=O)c1ccc(NS(=O)(=O)c2ccc(OCCCN(C)C)cc2)nc1	3% (inactive)
OC1CCC(Nc2ncc3nc(Nc4c(F)cc(F)cc4F)n([C@H]4CCOC4)c3n2)CC1 (stereo partly specified)	-1.96% (inactive)
C[C@@H]1O[C@@H](O[C@@H]2CO[C@@H](O[C@H]3CC[C@@]4(C)C(CC[C@]5(C)C4CC=C4[C@@H]6CC(C)(C)CC[C@]6(C(=O)O[C@@H]6O[C@H](CO)[C@@H](O)[C@H](O)[C@H]6O)CC[C@]45C)[C@]3(C)CO)[C@H](O)[C@H]2O[C@@H]2O[C@H](CO)[C@@H](O)[C@H](O)[C@H]2O)[C@H](O)[C@H](O)[C@H]1O (stereo partly specified)	-4.42% [at 30.2 µM] (inactive)
C=C(C(=O)OC)C1C(O)CC2(C)C(=O)CCC(O)(CO)C2C1O (stereo unspecified)	3.21% [at 57.7 µM] (inactive)
C/C1=C\CC[C@H](C)CCO[C@@H]2O[C@H](CO[C@@H]3OC[C@](O)(COC1=O)[C@H]3O)[C@@H](O)[C@H](O)[C@H]2O	-1.3% [at 57.7 µM] (inactive)
C[C@@H]1O[C@@H](O[C@H]2[C@H](OC(=O)[C@]34CCC(C)(C)C[C@H]3C3=CCC5[C@@]6(C)C[C@H](O)[C@H](O[C@@H]7O[C@H](CO)[C@@H](O)[C@H](O)[C@H]7O)[C@@](C)(CO)C6[C@H](O)C[C@@]5(C)[C@]3(C)CC4)OC[C@H](O)[C@@H]2O)[C@H](O)[C@H](O)[C@H]1O[C@@H]1OC[C@@H](O)[C@H](O[C@@H]2OC[C@](O)(CO)[C@H]2O)[C@H]1O (stereo partly specified)	3.34% [at 12.4 µM] (inactive)
CC(=O)C12OC(C)(C)OC1CC1C3CCC4=CC(=O)C=CC4(C)C3(F)C(O)CC12C (stereo unspecified)	1.61% (inactive)
OCC1OC(Oc2cc(O)cc(/C=C/c3ccc(O)cc3)c2)C(O)C(O)C1O (stereo unspecified)	2.33% [at 57.7 µM] (inactive)
Cc1nc(NC(=O)N2CCCC2C(N)=O)sc1-c1csc(C(C)(C)C)n1 (stereo unspecified)	0.193% (inactive)
O=C(/C=C/c1ccccc1)OC[C@]12O[C@H]1[C@@H](O)[C@@H]1C=CO[C@@H](O[C@@H]3O[C@H](CO)[C@@H](O)[C@H](O)[C@H]3O)[C@@H]12	0.537% [at 57.7 µM] (inactive)
COC(=O)c1c(C)cc(OC(=O)c2c(C)cc(OC)cc2OC)cc1O[C@@H]1O[C@H](CO)[C@@H](O)[C@H](O)[C@H]1O	-9.73% [at 57.7 µM] (inactive)
COC(=O)C1=COC(O[C@@H]2O[C@H](CO)[C@@H](O)[C@H](O)[C@H]2O)[C@H]2[C@@H]1[C@H](OC(=O)CCc1ccc(O)cc1)C[C@]2(C)O (stereo partly specified)	0.111% [at 57.7 µM] (inactive)
CO[C@H]1/C=C\O[C@@]2(C)Oc3c(C)c(O)c4c(O)c(c5c(nc6cc(C)ccn65)c4c3C2=O)NC(=O)/C(C)=C\C=C/[C@H](C)[C@H](O)[C@@H](C)[C@@H](O)[C@@H](C)[C@H](OC(C)=O)[C@@H]1C	-6.92% (inactive)
C=C(C)C1Cc2cc(C(=O)OC3OC(CO)C(O)C(O)C3O)ccc2O1 (stereo unspecified)	-1.89% [at 57.7 µM] (inactive)
CC(C)=CCC/C(C)=C/CO[C@@H]1O[C@H](CO)[C@@H](OC(=O)/C=C/c2ccc(O)cc2)[C@H](O[C@@H]2O[C@@H](C)[C@H](O)[C@@H](O)[C@H]2O)[C@H]1O	2.97% [at 30.2 µM] (inactive)
N#C[C@@H]1CCCN1C(=O)CNC12CC3CC(CC(O)(C3)C1)C2	3.45% (inactive)
Nc1nc2c(ncn2[C@@H]2O[C@H](CO)[C@@H](O)[C@H]2O)c(=O)[nH]1	-6.36% (inactive)
C=CC1(C)C=C2C(=O)OC(=O)C3=C(CCCC3(C)C)C2(O)CC1 (stereo unspecified)	3.72% [at 57.7 µM] (inactive)
COc1cccc(Nc2ncnn3ccc(CN4CC[C@@H](N)[C@H](O)C4)c23)c1	4.35% (inactive)
CC(=O)NC1C(OC(C)(C)C2CCC3(C)C=C(C4CCC5C4(C)CC(O)C4OC(C(C)(C)O)CCC45C)CCC3O2)OC(CO)C(O)C1O (stereo unspecified)	-6.04% [at 30.2 µM] (inactive)
COc1ccc(C2=N[C@@H](c3ccc(Cl)cc3)[C@@H](c3ccc(Cl)cc3)N2C(=O)N2CCNC(=O)C2)c(OC(C)C)c1	-10.8% (inactive)
C[C@]12C[C@@H](O)[C@@H]3C[C@@]1(O[C@@H]1O[C@H](CO)[C@@H](O)[C@H](O)[C@H]1O)[C@]3(COC(=O)c1ccccc1)C(=O)O2	2.45% [at 57.7 µM] (inactive)
